Screening data from PubChem BioAssay.
D2 antag: antagonists of human D2 dopamine receptor | P14416 | inhibition, % at 10 µM | 2% of 340,000 active | HEK293 TREx D2 cells, calcium flux, dopamine EC80 | AID 485344; in the data active means inhibition above about 30%; inactive means below that, where a call was filed; further: 0% is about no effect
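Calcium mobilization kinetics were recorded at 1 s intervals in tetracycline-induced HEK293 T-REx D2 cells, first for 180 s after compound addition and then 180 s after EC80 dopamine.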
D2 ag-1: activates the human D2 dopamine receptor; activation, % at 2 µM; AID 485358; HEK293 T-REx D2 cells, calcium flux agonist mode; P14416; 0.53% of 340,000 active;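 active means activation over 3 SD above normal in the single-dose calcium agonist read, cut at about 30% in these data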; further: 0% is about no effect
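Agonism scored from kinetic calcium signal (1 read/sec, 180 s) following compound pin transfer, after a 10 s baseline. Cells: HEK293 Trex line expressing inducible D2 receptor coupled to calcium, dye-loaded after overnight culture at 30 C.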
D2 PAM-1: positive allosteric modulators of human D2 dopamine receptor | potentiation, % (concentration not given with the values) | 0.23% of 360,000 active | AID 624464 | P14416 | DiscoveRx D2 beta-arrestin cells, luminescence, 90 min; 100% = 57 uM dopamine signal; in the data active means potentiation above about 50%; inconclusive means mostly about 30% to 49%
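PathHunter beta-arrestin assay in DiscoveRx D2 cells. Compounds were added with an EC20 of dopamine (50 nM final) for 90 min at 37 deg C. Luminescence was read 1 h after detection reagent, with 57 uM dopamine as the EC100 control.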
D2 PAM-2: D2 dopamine receptor (human) potentiation. HEK293 T-REx D2, calcium flux, EC20 dopamine potentiation. P14416. AID 485347. 0.34% of 340,000 active. potentiation, % at 10 µM;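 active means potentiation over 3 SD above the plate norm, cut at about 30% in these data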; further: 0% is about no effect
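Using a no-wash calcium dye in inducible, force-coupled HEK293 Trex cells expressing D2, we tracked fluorescence each second for 180 s after compound, then for 180 s after EC20 dopamine to detect augmented signalling.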
D2 ag-2: human D2 receptor agonism in beta-arrestin assay | P14416 | DiscoveRx PathHunter D2 beta-arrestin, luminescence, 90 min; 100% = 57 uM dopamine signal | activation, % (no concentration beside the values) | 0.084% of 360,000 active | AID 624465; in the data active means activation above about 40%; inconclusive means between about 15% and that limit
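Agonist mode: compounds alone added to overnight-plated D2 PathHunter cells for 90 min at 37 C, with 57 uM final dopamine (EC100) defining full response. Beta-arrestin recruitment detected by chemiluminescent reagent, read after 1 h at ambient temperature.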
D3 arrestin ag: D3 receptor agonism confirmed, beta-arrestin readout. shares compounds with D2 ag-1. DiscoveRx D3 beta-arrestin cells, luminescence, 90 min. Potency, µM (doses to about 76.9 µM), for the others: top-dose activation, usual class: activators. 4% of 2,300 active. AID 720506;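 further: potency means the concentration at half of the fitted maximal effect; 100% = dopamine control response; nearly all actives have a fitted effect of over 70% in size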
Target sequence (P35462 whole entry, looked up): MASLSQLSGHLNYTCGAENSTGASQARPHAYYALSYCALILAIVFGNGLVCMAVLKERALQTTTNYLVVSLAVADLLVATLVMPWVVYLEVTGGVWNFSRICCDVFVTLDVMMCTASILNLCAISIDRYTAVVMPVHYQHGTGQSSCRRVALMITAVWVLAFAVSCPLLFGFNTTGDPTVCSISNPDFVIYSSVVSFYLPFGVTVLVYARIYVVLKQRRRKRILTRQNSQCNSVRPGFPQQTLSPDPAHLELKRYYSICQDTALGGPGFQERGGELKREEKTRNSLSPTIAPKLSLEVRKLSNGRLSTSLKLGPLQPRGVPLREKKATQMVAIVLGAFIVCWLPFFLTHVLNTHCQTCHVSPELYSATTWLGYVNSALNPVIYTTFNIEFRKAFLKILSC
D2 ag-3: activates human D2 dopamine receptor in D3 counterscreen; shares compounds with D2 ag-1; DiscoveRx PathHunter D2 beta-arrestin, luminescence, 90 min; response scale: percent relative to full dopamine signal; Potency, µM (titrated, usually from 76.9 µM), for inactives: at the top dose activation, most hits filed as activators; 5.9% of 2,300 active; AID 720507; further: potency means the concentration at half of the fitted maximal effect; % of control where 0% means no effect; nearly all actives have a fitted effect of over 70% in size
The depositor's hits bear a star; ? = inconclusive; nt = no result given. An excerpt weighted towards active compounds, which were near 2.4% of everything screened. Unless noted, the call rests on the fitted dose curve; in most records, active means well fitted activation curve with a large enough effect; inconclusive means small, poorly fitted or top-dose-only effect; inactive means flat fitted curve, though single readings scatter.

SMILES	D2 antag	D2 ag-1	D2 PAM-1	D2 PAM-2	D2 ag-2	D3 arrestin ag	D2 ag-3
COc1ccccc1N1CCN(c2ccc(=O)n(CC(=O)O)n2)CC1	nt	0	nt	-2	nt	nt	nt
O=C1CC(c2ccccc2)NN1 (stereo not given)	-9	0	-16	-14	-8	-7%	-3%
CCOc1ccc(S(=O)(=O)N2CCCCC2)c(C)c1C	12	-2	1	-7	-3	-10%	-1%
OC(COCC1COc2ccccc2O1)CN1CCN(c2ccccc2F)CC1 (stereo not given)	84*	60*	-10	-23	7	?	?
O=C(CCN1CCN(c2ccccc2)CC1)Nc1ccc2c(c1)OCO2	108*	103*	-14	-27	?	?	?
CCCCC(CC)CNC(=O)Cc1ccc(-n2c(=O)[nH]c3ccccc3c2=O)cc1 (stereo not given)	nt	nt	nt	-13	nt	nt	nt
CSCCC(NC(=O)COc1ccccc1)C(=O)N1CC(C)OC(C)C1 (stereo not given)	-14	0	-1	-4	-2	-6%	-2%
Cc1[nH]c2ccccc2c1NC(=O)CN1CCN(C(=O)c2ccco2)CC1	61*	87*	?	-22	54*	1%	?
O=C(O)CNC(=O)c1ccccc1Br	40*	4	-1	6	1	-7%	-1%
Cc1cc(Cn2nc(-c3ccccc3C)cc2C(=O)O)on1	-1	-1	-8	-6	-2	-8%	-3%
CCOC(=O)C1CCN(CC(=O)Nc2c(C(=O)OC)[nH]c3cccc(C)c23)CC1	9	29	-17	-4	6	4%	17%
COc1ccc2nc(NC(=O)Nc3ccccc3)sc2c1	24	2	-6	-4	2	nt	nt
NS(=O)(=O)c1ccc(NC(=O)CN2CCN(S(=O)(=O)c3cccs3)CC2)cc1	nt	nt	-2	nt	6	nt	nt
Cn1c(CCN2CCN(c3ccccn3)CC2)nc2cc(NC(=O)COc3ccc([N+](=O)[O-])cc3)ccc21	31*	82*	3	-14	2	15%	18%
Cc1ccnc(SCCn2c(N3CCCCC3)nc3c2c(=O)[nH]c(=O)n3C)n1	-3	0	nt	31*	nt	nt	nt
COc1ccc(-c2nc(CN3CCN(C(=O)c4ccco4)CC3)c(C)o2)c(OC)c1C	92*	102*	?	-24	46*	?	?
NS(=O)(=O)c1ccc(-c2ccc(/C=N/Nc3ccc(C(=O)O)cc3)o2)cc1	8	4	16	-1	?	11%	15%
Cc1nc(SCc2ccccc2)c([N+](=O)[O-])[nH]1	22	0	-10	-1	-5	-23%	-7%
CCOc1ccc(NC(=O)c2c(NCc3cccnc3)sc3c2CCCC3)cc1	nt	0	nt	1	nt	nt	nt
COc1ccc(NC(=O)C(=O)NCCN2CCN(C(=O)c3ccco3)CC2)cc1	22	39*	20	-13	14	5µM*	23%
CCCNC(=O)C(Cc1cccc(C#N)c1)NC(=O)c1ccc(C#N)cc1 (stereo not given)	-1	-1	-55	-6	-3	-5%	-6%
CCC(C)C(NC(=O)C1CCC(C)CC1)C(=O)Nc1ccc(OC)cc1 (stereo not given)	1	-3	-6	nt	-8	nt	nt
N=C(N)N1CCN(Cc2ccccc2)CC1	20	42*	nt	-18	nt	-5%	-3%
Cc1nc(-c2ccc(Cl)cc2)sc1C1(C)CC(c2cccc(Cl)c2)=NO1 (stereo not given)	0	0	2	-9	0	nt	nt
CC(=O)c1ccc(OCC(O)CN2CCN(Cc3ccccc3)CC2)cc1 (stereo not given)	17	9	-3	-3	-7	-21%	4%
SMILES	D2 antag	D2 ag-1	D2 PAM-1	D2 PAM-2	D2 ag-2	D3 arrestin ag	D2 ag-3
O=C(CN1CCN(c2ccccn2)CC1)Nc1ccc(F)c(F)c1	18	52*	3	-18	?	?	16%
Nn1c(-c2cccc([N+](=O)[O-])c2)nc2ccccc2c1=O	-19	-2	-4	6	-7	nt	nt
O=C(c1ccc(C(F)(F)F)cc1)C1CCCN(Cc2cccn2-c2ncccn2)C1 (stereo not given)	-37	1	-16	-3	-4	nt	nt
CC(C)SCCCCOc1ccc2ccccc2c1	-23	2	-4	-10	-1	-23%	1%
CN(C(=O)CSc1nc2ccccc2n1CC(=O)N(C)C1CCCCC1)c1ccccc1	nt	-1	nt	3	nt	nt	nt
Brc1cccc(OCCN2CCc3ccccc3C2)c1	96*	52*	-2	-31	-4	25%	1%
COC(=O)c1cn(CC(=O)N2C(C)CCCC2C)c2ccccc12 (stereo not given)	5	1	8	-9	-3	nt	nt
COCCCNCCCOc1ccc(Cl)cc1Br	-39	-1	-46	-20	-1	nt	nt
Nc1nonc1-n1nnc(C(=O)N/N=C/c2ccc3c(c2)OCO3)c1-c1ccccc1	39*	16	-3	21	0	?	-1%
CCOC(=O)C1CCCN(CC(=O)Nc2c(C(=O)OC)[nH]c3ccccc23)C1 (stereo not given)	nt	nt	-37	nt	-3	nt	nt
COc1cccc(-n2cc(CNC(=O)C3CCC(=O)N(C4CC4)C3)cn2)c1 (stereo not given)	19	0	3	2	8	-2%	5%
COc1cc(NC(=O)N2CCN(c3cc(-c4noc(C)n4)ccc3C)CC2)cc(OC)c1OC	nt	nt	nt	6	nt	nt	nt
COc1cc(OC)cc(C(=O)NCC(=O)NCCN2C(=O)S/C(=C\c3ccc4c(c3)OCO4)C2=O)c1	nt	nt	-4	nt	-1	nt	nt
CC(=O)c1cc2c(O)c(O)ccc2o1	2	1	13	-7	7	?	8%
N#CC1=C(N)C2=C(N3CCCCC3)CCCC2C1(C#N)C#N (stereo not given)	-15	1	4	17	3	nt	nt
C(/C=C/c1ccccc1)=N/N1CCN(c2ccccc2)CC1	-25	1	-8	9	-1	nt	nt
